Activity calls are given as the source filed them. Unless noted, how the calls were made is not given here.
Experiments:
[1] = liver-stage malaria parasite load reduction – cell-based, known kinase inhibitor set, luminescence, hepatoma host viability (AID 624392); settings: Plasmodium liver stage in hepatoma cells, luciferase luminescence, concentration not given here; liver cell % of control: measured here: host liver cell viability; parasite % of control: stronger effect = lower value;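 further: infected cells incubated roughly two days before readout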
[2] = altered dexamethasone sensitivity, NF-kB reporter, cell-based, luciferase, IL-1B stimulus (AID 624486); settings: IL-1B + dexamethasone, luminescence; percent of negative control (+Dex): actives lie on both sides, concentration not given here; z-score: measured here: IL-1B alone, no Dex;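 on percent of negative control (+Dex): 100% = mean signal of vehicle control wells on the plate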
[3] = C. elegans survival during P. aeruginosa infection – whole organism (AID 651566);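 further: tested at 14 µM; sign flipped so higher z means a lower ratio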; settings: C. elegans killed by P. aeruginosa, survival ratio
[4] = pro-inflammatory signaling induction in mouse macrophages – cell-based, murine, luminescence (AID 652131); settings: murine macrophage pro-inflammatory reporter, stronger effect = higher value
[5] = target: Cellular tumor antigen p53 (Homo sapiens) (UniProt P04637); test: GFP-p53 level modulators in HPV16+ cells – imaging, known kinase inhibitor set, EGFP/DsRed ratio (AID 1053116); settings: GFP-p53 stability, stronger effect = higher value; EGFP object count: measured here: GFP-p53 positive objects count;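 further: cells exposed to compounds for 24 h at 37 °C before reading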
Sequence of Cellular tumor antigen p53 (Homo sapiens) (P04637 whole entry, looked up): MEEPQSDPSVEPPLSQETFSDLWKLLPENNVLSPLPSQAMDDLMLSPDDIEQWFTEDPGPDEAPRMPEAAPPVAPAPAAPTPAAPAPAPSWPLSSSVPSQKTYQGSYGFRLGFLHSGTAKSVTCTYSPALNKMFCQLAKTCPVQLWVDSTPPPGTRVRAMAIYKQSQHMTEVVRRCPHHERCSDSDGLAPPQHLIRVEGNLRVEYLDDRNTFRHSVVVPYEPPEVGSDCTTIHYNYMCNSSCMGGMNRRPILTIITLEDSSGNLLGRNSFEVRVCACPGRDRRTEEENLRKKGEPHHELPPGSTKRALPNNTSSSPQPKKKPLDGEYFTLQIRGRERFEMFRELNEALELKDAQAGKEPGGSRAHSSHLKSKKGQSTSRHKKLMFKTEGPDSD

[6] = inducers of IRF3 signaling, differentiated THP-1 – cell-based, PMA-stimulated THP-1, luminescence (AID 1053176); settings: PMA-differentiated THP-1, IRF3 reporter luminescence; stronger effect = higher value
[7] = MELAS cybrid and Rieske KO viability enhancers – cell-based, MELAS cybrids, Rieske KO mouse fibroblasts, CellTiter-Glo, primary screen (AID 1508586;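 active means mean z-score across replicates of 1.96 or higher in either the MELAS or the Rieske mutant cell line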;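 further: z relative to plate mean and SD of compound and empty wells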); settings: low glucose
[8] = MELAS cybrid survival, CellTiter-Glo 48 h, stronger effect = higher value
[9] = Rieske KO mouse fibroblast survival, CellTiter-Glo 72 h

Compound | liver cell % of control [1] | parasite % of control [1] | percent of negative control (+Dex) [2] | z-score [2] | z-score [3] | z-score [4] | EGFP object count [5] | EGFP/DsRed ratio [5] | fraction signal [6] | z-score [7, 8] | z-score [7, 9]
c1ccc(-c2nc3n(c2-c2ccc4c(c2)OCO4)CCC3)nc1 | 103% | 16.7% (inactive) | 102% (inactive) | 0.295 | 1.04 (inactive) | 4.3 (inactive) | 6 | 0.172 (inactive) | -0.003 (inactive) | -1.04 (inactive) | 0.741
COc1cc(/C=N/Nc2ncnc3c2cnn3-c2ccccc2)ccc1O | 108% | 61% (inactive) | 92% (inactive) | 0.145 | 0.145 (inactive) | -0.075 (inactive) | 4.5 | 0.778 (inactive) | -0.007 (inactive) | 1.22 (inactive) | 0.165
CN(C)C(=O)O[C@@H]1CN[C@@H](C#Cc2cc3ncnc(Nc4ccc(OCc5cccc(F)c5)c(Cl)c4)c3s2)C1 | 108% | 112% (inactive) | 87% (inactive) | -0.155 | 0.705 (inactive) | -0.722 (inactive) | 4 | 0.0417 (inactive) | -0.0055 (inactive) | 0.394 (inactive) | -0.329
CCc1cccc(CC)c1/C=C/c1cncc(C(=O)NC)c1 | 170% | 99.3% (inactive) | 81% (inactive) | -0.295 | -0.265 (inactive) | 0.127 (inactive) | 4.5 | 0.156 (inactive) | -0.0125 (inactive) | 1.32 (inactive) | -0.269
NC(=O)c1cccc(Nc2nccc(Nc3cccc(F)c3)n2)c1 | 116% | 398% (inactive) | 208% (active) | 8.4 | 1.67 (inactive) | 0.244 (inactive) | 2 | 0.0178 (inactive) | 0.002 (inactive) | -0.778 (inactive) | -0.359
COc1cccc(-n2ncc3c(N/N=C/c4ccc(C)cc4)ncnc32)c1 | 114% | 130% (inactive) | 105% (inactive) | 0.92 | -0.225 (inactive) | -0.468 (inactive) | 9.5 | 0.811 (inactive) | 0.0005 (inactive) | -0.521 (inactive) | 0.152
O=C(Nc1ccc(Oc2ccc3nc(NC(=O)c4ccccc4)[nH]c3c2)cc1)Nc1cc(C(F)(F)F)ccc1F | 151% | 113% (inactive) | 102% (inactive) | 0.635 | -0.485 (inactive) | -1.71 (inactive) | 2.5 | 0.0378 (inactive) | -0.006 (inactive) | 8.17 (active) | 1.84
NS(=O)(=O)c1ccc(NC2CC(c3ccc(O)c(F)c3)NN2)cc1 (stereo not drawn) | 113% | 139% (inactive) | 94.5% (inactive) | -0.075 | -1.04 (inactive) | -0.229 (inactive) | 2.5 | 0.101 (inactive) | 0.0025 (inactive) | -0.752 (inactive) | -0.137
c1ccc(Nc2ncc(-c3ccccc3)o2)cc1 | 98.7% | 93.5% (inactive) | 246% (active) | 11.2 | -1.27 (inactive) | 0.128 (inactive) | 5 | 0.0918 (inactive) | -0.011 (inactive) | 1.22 (inactive) | -0.446
CCCN1CCC=C(c2ccc(Nc3nc(Nc4ccccc4C(N)=O)c4cc[nH]c4n3)c(C)c2)C1 | 86.8% | 580% (inactive) | 88% (inactive) | -0.67 | 0.47 (inactive) | -1.61 (inactive) | 4 | 0.193 (inactive) | 0 (inactive) | -0.329 (inactive) | 0.0526
COc1ccc(-c2nn3ncccc3c2-c2ccnc(Nc3ccc4c(c3)OCCO4)n2)cc1 | 172% | 12.5% (active) | 79% (inactive) | -1.21 | 1.58 (inactive) | -0.248 (inactive) | 1.5 | 0.0413 (inactive) | 0.0025 (inactive) | 0.896 (inactive) | 0.839
COc1cc(/C=N/Nc2ncnc3c2cnn3C(C)C)ccc1O | 128% | 63.2% (inactive) | 92.5% (inactive) | 0.145 | -0.5 (inactive) | -0.511 (inactive) | 6.5 | 0.127 (inactive) | -0.006 (inactive) | -1.18 (inactive) | 1.02
NS(=O)(=O)c1ccc(NC2CC(c3cccc(O)c3)NN2)cc1 (stereo not drawn) | 92.2% | 101% (inactive) | 81.5% (inactive) | -0.55 | -1.21 (inactive) | 1.01 (inactive) | 5.5 | 0.108 (inactive) | -0.0035 (inactive) | 1.31 (inactive) | -0.281
CCn1c(-c2nonc2N)nc2c(C#CC(C)(C)O)ncc(OC3CCNCC3)c21 | 78% | 13.9% (active) | 89% (inactive) | -0.435 | 0.17 (inactive) | 3.47 (inactive) | 10.5 | 0.266 (inactive) | 0.001 (inactive) | -0.105 (inactive) | -0.284
CC(C)(CO)CNC(=O)c1ccc2[nH]c(O)c(N=Nc3ccc(S(N)(=O)=O)cc3)c2c1 | 82.1% | 103% (inactive) | 93% (inactive) | -0.01 | -1.1 (inactive) | -0.381 (inactive) | 3 | 0.052 (inactive) | -0.004 (inactive) | -0.345 (inactive) | -0.442
CCCNc1cccc(-n2ncc3c(N/N=C/c4ccncc4)ncnc32)c1 | 95.8% | 39.7% (inactive) | 90% (inactive) | -0.38 | 0.37 (inactive) | -1.11 (inactive) | 8.5 | 0.328 (inactive) | -0.005 (inactive) | 1.12 (inactive) | -0.108
O=C(Nc1n[nH]c2cc(-c3ccc(F)cc3)ccc12)C1CC1 | 152% | 140% (inactive) | 115% (inactive) | 1.05 | 0.27 (inactive) | 0.642 (inactive) | 3 | 0.145 (inactive) | -0.001 (inactive) | -1.18 (inactive) | -0.329
O=C1Nc2ccc(I)cc2/C1=C\c1cc(Br)c(O)c(Br)c1 | 86.2% | 77.5% (inactive) | 92% (inactive) | -0.355 | 1.3 (inactive) | 0.587 (inactive) | 1 | 0.0402 (inactive) | -0.0105 (inactive) | 0.405 (inactive) | -0.253
c1cnn2ncc(-c3ccnc(NCCCN4CCOCC4)n3)c2c1 | 91.2% | 426% (inactive) | 57% (inactive) | -4.11 | 0.63 (inactive) | -1.59 (inactive) | 1.5 | 0.248 (inactive) | -0.004 (inactive) | -0.792 (inactive) | -0.375
CN1CCC(n2cnc(-c3ccc(F)cc3)c2-c2ccnc(N)n2)CC1 | 83.2% | 168% (inactive) | 107% (inactive) | 2.09 | 0.34 (inactive) | 3.77 (inactive) | 1.5 | 0.024 (inactive) | -0.004 (inactive) | -0.312 (inactive) | -0.31
O=C(Nc1n[nH]c2nc(-c3ccco3)c(Br)cc12)C1CC1 | 109% | 102% (inactive) | 95% (inactive) | 0.68 | -0.17 (inactive) | 0.441 (inactive) | 4 | 0.447 (inactive) | -0.002 (inactive) | -1.24 (inactive) | 0.037
CC1=C(C(=O)Nc2cc(Cl)c3[nH]ncc3c2)C(c2ccc(C(F)(F)F)cc2)CC(=O)N1 (stereo not drawn) | 106% | 193% (inactive) | 73% (inactive) | -1.52 | -0.22 (inactive) | -0.455 (inactive) | 2 | 0.126 (inactive) | -0.01 (inactive) | -0.0142 (inactive) | -0.416
CC1=C(C(=O)Nc2ccc3[nH]ncc3c2)C(c2ccc(F)cc2)NC(=O)N1 (stereo not drawn) | 105% | 158% (inactive) | 100% (inactive) | 0.22 | 0.64 (inactive) | -0.296 (inactive) | 3.5 | 0.352 (inactive) | 0.0035 (inactive) | 0.62 (inactive) | -0.219
Nc1nccc(-c2c(-c3ccc(F)cc3)ncn2CCCN2CCOCC2)n1 | 120% | 130% (inactive) | 116% (inactive) | 2.06 | -0.635 (inactive) | 1.67 (inactive) | 3.5 | 0.019 (inactive) | -0.0025 (inactive) | -0.929 (inactive) | -0.324
O=C1NC(=O)C(c2ccc(Cl)cc2)=C1Nc1ccc(Cl)c(C(=O)O)c1 | 104% | 127% (inactive) | 92% (inactive) | 0.785 | 0.035 (inactive) | 0.277 (inactive) | 4 | 0.0822 (inactive) | -0.003 (inactive) | -0.525 (inactive) | -0.308
CN1CCC(n2cnc(-c3ccc(F)cc3)c2-c2ccnc(NCCO)n2)CC1 | 86.8% | 138% (inactive) | 102% (inactive) | 1.04 | 0.4 (inactive) | 0.387 (inactive) | 3.5 | 0.139 (inactive) | -0.0015 (inactive) | -0.289 (inactive) | -0.297
CCN1CCC(C(=O)NC2NNC3NNC(c4cccc(F)c4F)CC32)CC1 (stereo not drawn) | 73.6% | 144% (inactive) | 114% (inactive) | -0.315 | -0.46 (inactive) | 2.7 (inactive) | 15 | 0.326 (inactive) | -0.002 (inactive) | -0.831 (inactive) | -0.194
O=C1Nc2ccc(-c3cccnc3)cc2/C1=C\c1cc(Br)c(O)c(Br)c1 | 174% | 13.3% (inactive) | 102% (inactive) | -0.125 | 0.98 (inactive) | 0.575 (inactive) | 1.5 | 0.0182 (inactive) | -0.0065 (inactive) | -0.192 (inactive) | -0.185

— PubChem BioAssay
